Common to all, as to test: NCI-60 one-dose screen, 48 h (100 = growth as untreated, 0 = no growth, -100 = all killed)
Details in all cases: 10 µM unless noted

Assay [1] relates to DU-145 prostate.
Assay [2] has as its system K-562 leukemia.
Assay [3] has as its system MALME-3M melanoma.
For assay [4], the system named is MDA-MB-231 breast.
Assay [5] relates to RXF 393 renal.
Assay [6] relates to SF-268 CNS.
Assay [7] deals with SF-295 CNS.
Assay [8] deals with SF-539 CNS.
The test system of assay [9] is UACC-257 melanoma.
Assay [10] has as its system M14 melanoma.

Several values for one entry are separate records, joined by “and”; a condition that tells them apart may be missing. Equal entries are not always repeated. About 83,000 compounds went through this panel and 20% of them were active in at least one assay; those are over-represented in the sample as a whole.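 Testing used 96-well plates and a 48-hour single-concentration exposure. Example: -40 means 40% of the starting cells died.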 Values without a mark were called inactive. Activity calls are given as the source filed them. The calls were made as follows: active = growth percent below 10; inactive = the rest.

As for `Fc1ccc(F)c(CNc2nc(SCCN3CCOCC3)nc3c2cnn3CC(Cl)c2ccc(Br)cc2)c1` (stereo not given), the growth is 43.3% in assay [1]; 10.6% in assay [2]; -30% (active) in assay [3]; 6.86% (active) in assay [4]; -4.06% (active) in assay [5]; 30.1% in assay [6]. Moreover, the growth in assay [7] was 5.06% (active); in [8] it was 17.9%; in [9], 6.07% (active); in assay [10], 18.1%.
Regarding `Nc1nnc(-c2cncc(Br)c2)c(-c2c[nH]c3ccc(Br)cc23)n1`, the growth in assay [1] was 85.9%; in assay [2] it was 19.1%; in assay [3], 74.1%; in [4], 48.7%; in assay [5], 55.6%; in assay [6], 77.1%. In addition, the growth in assay [7] is 74.5%; in assay [8] it was 52.3%; in [9] it was 73.9%; in assay [10], 44.5%.
Consider `CC(C)(C)c1ccc(OCc2nc3ccccc3n2-c2cccc(N)c2)cc1`, for which the growth is 80.8% and 124% in assay [1]; 33.3% and 101% in [2]; 48.7% and 101% in assay [3]; 53.4% and 106% in assay [4]; 75.3% and 90.7% in [5]; 74.4% and 112% in assay [6]. Besides, the growth in [7] was 57.7% and 100%; in assay [8], 66.7% and 100%; in assay [9], 73.8% and 111%; in [10] it was 99.8% and 103%.
Consider `O=C1Nc2cc(-c3ccc(NS(=O)(=O)c4ccc([N+](=O)[O-])cc4)cc3)ccc2/C1=C/c1ccc[nH]1`, for which the growth in assay [1] was -44.9% (active); in assay [2] it was 12.6%; in assay [3], -0.842% (active); in assay [4] it was 12.3%; in assay [5] it was -44.3% (active); in assay [6], 46.6%. The growth in assay [7] was -32.7% (active); in assay [8], -54.4% (active); in assay [9] it was 4.04% (active); in [10], -13.9% (active).
As to `O=C(c1ccc(O)cc1)C1[C@H](c2ccc(Cl)cc2)[C@@H](c2ccccc2)NC12C(=O)Nc1ccccc12` (stereo not given in full), the growth in [1] is 20.5%; in [2], -8.58% (active); in assay [3], -40.2% (active); in assay [4] it was -80.2% (active); in assay [5], -74% (active); in [6], 22.4%. The growth in [7] is -48.6% (active); in [8] it was -50.6% (active); in assay [9] it was 77.7%; in assay [10] it was -27% (active).
Take `COc1ccc2[nH]c(=O)c(CSc3ccccc3Nc3nccc(-c4ccc5c(c4)OCO5)n3)cc2c1`: the growth in [1] is 78.4%; in assay [2] it was 52.7%; in assay [3], 99.4%; in assay [4], 93.7%; in [5], 79.7%; in assay [6] it was 73.4%. The growth in [7] was 104%; in assay [8], 95%; in assay [9], 96.6%; in assay [10] it was 91.5%.
On to `CCC(=O)c1c2c(c3ccc4c5ccccc5ccc4n13)C(=O)c1ccccc1C2=O`, for which the growth in assay [1] was 20.3%; in [2], 96.7%; in assay [3] it was -87.5% (active); in assay [4] it was 83%; in [5], 109%; in assay [6], 95.4%. The growth in assay [7] was 65.8%; in [8], 77.8%; in assay [9], 71.6%; in assay [10], 24.6%.
`Cc1nc2sccn2c1-c1nnc(SCc2ccccc2)o1`: the growth is 96.6% in assay [1]; 75.8% in assay [2]; 106% in [3]; 98.6% in assay [4]; 78.9% in assay [5]; 105% in assay [6]. The growth in assay [7] is 82.5%; in assay [8], 93.4%; in [9], 94%; in assay [10], 96.7%.
As for `CC[C@]12C=CCN3CC[C@]4(C(=C(C(=O)OC)C1)Nc1cc(OC)c([C@@H]5[C@H]6O[C@H]6[C@@]6(CC)CC(C(=O)OC)=C7Nc8cc(OC)ccc8[C@@]78CCN5[C@@H]68)cc14)[C@@H]32`, the growth was 70.2% in [1]; 13.7% in assay [2]; 44.4% in assay [3]; 52.6% in [4]; 48.1% in [5]; 57.3% in assay [6]. Also, the growth in assay [7] was 53.8%; in assay [8] it was 61.4%; in [9], 75.2%; in assay [10], 60.2%.
Consider `c1n[nH]cc1-c1nc2ccc3cn[nH]c3c2c2c1CCCC2`, for which the growth was 93% in assay [1]; 101% in [2]; 72.9% in assay [3]; 58.3% in assay [4]; 44.8% in assay [5]; 94.1% in assay [6]. In addition, the growth in [7] is 89.4%; in assay [8], 80.8%; in assay [9], 100%; in [10] it was 93.2%.
With `CN(C)c1nc(NCCNS(=O)(=O)c2ccc(C(=O)/C=C/c3ccc(F)cc3)cc2)nc(N2CCOCC2)n1`, the growth in [1] was 33.3%; in [2] it was 0.84% (active); in assay [3] it was 84.8%; in assay [4], 36.4%; in assay [5], 76.6%; in [6], 73%. For the same molecule, the growth in assay [7] is 79.2%; in [8], 12.2%; in [9], 70.1%; in assay [10], 12.7%.
As to `COc1ccc2[nH]c(O)c(N=Nc3nc(-c4ccccc4)cs3)c2c1`, the growth is 34.6% in [1]; 28.9% in assay [2]; 22.5% in assay [3]; 60.1% in assay [4]; 4.35% (active) in assay [5]; 17.1% in [6]. Moreover, the growth in assay [7] was -8.96% (active); in assay [8], -11.9% (active); in assay [9] it was 59.3%; in [10], 55.6%.

The values are drawn from PubChem BioAssay (NCI).
